In PubChem BioAssay one finds composite z-score and z-score data, which are given here for 5 compounds.

Calls of active or inactive are those of the source. Unless noted, the rule behind the calls is not given here.

The subject of assay [1] is Wnt5a (protein binding on small-molecule microarray). Kind of assay: small molecules binding Wnt5a protein – biophysical, small-molecule microarray, 635/667 nm fluorescence, primary screen (AID 1142).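 Note: fluorescence read at 667 nm with signal to noise per printed feature.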 Particulars: 635 nm fluorescence, higher = more signal.
Assay [2] in a line: ATP-based viability of Huh7 replicon cells – cell-based, CellTiter-Glo luminescence, basal, 48 h, cytotoxicity control for HCV replication inhibitor project, primary screen (AID 1143).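 Note: Huh7 hepatoma cells carrying a hepatitis C replication reporter with no stimulus; test concentration not given here.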 Particulars: higher = more signal, called active from +8 up or from −8 down.
The nature of assay [3]: Pseudomonas biofilm growth suppression – PAO1 strain, BacTiter-Glo luminescence, LB-PBS, primary screen (AID 1144). Particulars: P. aeruginosa PAO1 biofilm, 12 h, higher = more signal.
The nature of assay [4]: basal CRE-LacZ reporter activity in PC12 – cell-based, unstimulated, primary screen (AID 1145). The following applies: no forskolin, luminescence, 4.5 h, higher = more signal, called active from +8 up or from −8 down.
The nature of assay [5]: forskolin-driven CRE-LacZ activity in PC12 – cell-based, CRE-LacZ reporter, forskolin-stimulated, primary screen (AID 1146).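 Note: PC12 cells with 6xCRE LacZ reporter stimulated by forskolin 10 µM; beta-galactosidase reporter signal reflecting CREB driven transcription.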 The following applies: luminescence, 4.5 h, higher = more signal, called active from +8 up or from −8 down.
The target of assay [6] is Streptavidin (Streptomyces avidinii) (UniProt P22629). As to the kind of experiment: compounds binding control protein streptavidin – biophysical, small-molecule microarray, 635/667 nm fluorescence, artefact control for SMM compound annotation, primary screen (AID 1147).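 Note: signal reflects streptavidin binding to arrayed compounds as a control protein.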 Particulars: higher = more signal.
Chain of Streptavidin (Streptomyces avidinii) (P22629 whole entry, looked up): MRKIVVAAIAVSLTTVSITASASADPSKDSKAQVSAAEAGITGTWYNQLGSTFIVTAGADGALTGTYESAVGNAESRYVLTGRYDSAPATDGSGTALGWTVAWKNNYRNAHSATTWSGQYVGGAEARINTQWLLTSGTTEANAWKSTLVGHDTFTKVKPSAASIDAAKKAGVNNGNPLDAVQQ
Assay [7] in a line: probe aInhba binding on compound microarray – biochemical, small-molecule microarray, 635/667 nm fluorescence, primary screen (AID 1148).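 Note: score merges 667nm spot fluorescence with signal-to-noise for antibody binding to printed compounds.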 Particulars: higher = more signal.
For assay [8], the target named is Torsin-1A (Homo sapiens) (UniProt O14656). Kind of assay: TOR1A wild-type binding on microarray – cell lysate, small-molecule microarray, lysate, 635/667 nm, primary screen (AID 1149). The following applies: COS7 hTOR1A-WT lysate, 635 nm fluorescence, higher = more signal.
Chain of Torsin-1A (Homo sapiens) (O14656 whole entry, looked up): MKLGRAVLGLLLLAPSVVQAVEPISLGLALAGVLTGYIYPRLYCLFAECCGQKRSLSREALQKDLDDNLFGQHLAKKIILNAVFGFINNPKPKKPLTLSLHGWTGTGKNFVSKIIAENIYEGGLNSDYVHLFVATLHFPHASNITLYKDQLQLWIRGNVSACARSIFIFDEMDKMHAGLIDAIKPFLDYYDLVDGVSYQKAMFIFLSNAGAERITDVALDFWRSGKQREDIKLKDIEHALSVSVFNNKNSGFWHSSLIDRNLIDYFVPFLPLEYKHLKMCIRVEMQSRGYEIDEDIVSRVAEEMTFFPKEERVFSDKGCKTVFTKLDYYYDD
Assay [9] has the same target. As to the kind of experiment: torsin A mutant lysate binding on microarrays – cell lysate, small-molecule microarray, COS7 lysate, 635/667 nm fluorescence, primary screen (AID 1150).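 Note: score pools 667 nm emission and signal to noise measuring lysate protein binding.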 Particulars: COS7 hTOR1A mutant lysate, 635 nm fluorescence, higher = more signal.
Assay [10] relates to Sonic hedgehog protein (Shh). As to the kind of experiment: Sonic hedgehog microarray binding compounds – biochemical, small-molecule microarray, 635/667 nm fluorescence, primary screen (AID 1151).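 Note: Shh protein binding to compounds spotted on small-molecule microarray slides; score combines spot fluorescence intensity with signal-to-noise across triplicate slides.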 The following applies: 635 nm fluorescence, higher = more signal.
Assay [11] can be described thus: optical density shifts of acrAB sulA E. coli – strain DRC41, OD650, 48 h, E. coli filamentation inducer project, primary screen (AID 1152).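 Note: E. coli MC1000 strain DRC41 lacking acrAB efflux pump and sulA.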 The following applies: higher = more signal, called active from +8 up or from −8 down.
A short description of assay [12]: probe aLefty1 binding on compound microarray – biochemical, small-molecule microarray, 635/667 nm fluorescence, primary screen (AID 1153).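 Note: score merges spot fluorescence with signal-to-noise ratio from the scanned slide images.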 Particulars: higher = more signal.
Assay [13] is described as follows: plasmodial surface anion channel blockers, osmotic lysis – cell-based, P. falciparum Indochina, OD700, 1 h, primary screen (AID 1154). Particulars: P. falciparum Indochina infected RBC osmotic lysis, higher = more signal, called active from +8 up or from −8 down.
Assay [14] is described as follows: plasmodial surface anion channel blockers, osmotic lysis – cell-based, P. falciparum Indochina, OD700, 2 h, primary screen (AID 1155).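 Note: lysis reports solute entry through the parasite surface anion channel PSAC.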 Particulars: P. falciparum Indochina infected erythrocytes, higher = more signal, called active from +8 up or from −8 down.
The nature of assay [15]: changes in parasitized red cell lysis, either direction – P. falciparum Indochina, OD700, 3 h, PSAC antagonist project, primary screen (AID 1156). Particulars: P. falciparum-infected erythrocytes, osmotic lysis, higher = more signal, called active from +8 up or from −8 down.
Assay [16] is described as follows: plasmodial surface anion channel blockers, osmotic lysis – cell-based, P. falciparum Indochina, OD700, 18 h, primary screen (AID 1157). The following applies: P. falciparum Indochina infected erythrocytes, osmotic lysis OD700, 18 h; higher = more signal, called active from +8 up or from −8 down.
A short description of assay [17]: S6 kinase pathway phospho-S6 level changes – cell-based, A549, cytoblot, luminescence, serum-stimulated, primary screen (AID 1158).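 Note: serum-stimulated A549 lung adenocarcinoma cells; signal is phosphorylated S6 detected by cytoblot immunostaining with HRP secondary.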 The following applies: 5 h, higher = more signal.
For assay [18], the target named is NADPH oxidase 2 (Homo sapiens) (UniProt P04839). As to the kind of experiment: compounds shifting NOX2 Amplex Red fluorescence – cell-based, HEK293-NOX2, PMA-stimulated, NOX inhibitor project, primary screen (AID 1159). Note: test concentration not given here. The following applies: 45 min, higher = more signal, called active from +8 up or from −8 down.
Chain of NADPH oxidase 2 (Homo sapiens) (P04839 whole entry, looked up): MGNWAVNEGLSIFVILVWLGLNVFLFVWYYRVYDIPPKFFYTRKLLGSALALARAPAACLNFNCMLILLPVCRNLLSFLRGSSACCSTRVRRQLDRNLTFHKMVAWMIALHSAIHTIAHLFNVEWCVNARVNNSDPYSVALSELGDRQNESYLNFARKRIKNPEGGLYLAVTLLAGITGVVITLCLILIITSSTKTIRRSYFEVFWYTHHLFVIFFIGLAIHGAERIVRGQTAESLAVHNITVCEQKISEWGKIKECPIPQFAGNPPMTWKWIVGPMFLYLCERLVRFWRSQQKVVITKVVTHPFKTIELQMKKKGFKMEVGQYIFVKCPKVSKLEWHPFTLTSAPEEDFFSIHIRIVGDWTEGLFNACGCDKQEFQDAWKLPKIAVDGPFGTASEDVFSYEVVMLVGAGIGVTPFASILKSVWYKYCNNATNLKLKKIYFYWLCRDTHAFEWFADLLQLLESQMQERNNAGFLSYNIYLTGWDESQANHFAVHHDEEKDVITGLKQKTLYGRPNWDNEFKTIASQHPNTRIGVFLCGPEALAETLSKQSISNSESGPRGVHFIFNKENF
Assay [19] addresses NADPH oxidase 4 (Homo sapiens) (UniProt Q9NPH5). As to the kind of experiment: compounds shifting NOX4 Amplex Red fluorescence – cell-based, HEK293-NOX4, tetracycline-induced, NOX inhibitor project, primary screen (AID 1160). Particulars: HEK293-NOX4, Amplex Red H2O2 fluorescence, 45 min; higher = more signal, called active from +8 up or from −8 down.
Assay [20] concerns the target NADPH oxidase 5 (Homo sapiens) (UniProt Q96PH1). Kind of assay: compounds shifting NOX5 Amplex Red fluorescence – cell-based, HEK293-NOX5, NOX inhibitor project, primary screen (AID 1161). The following applies: HEK293-NOX5, ionomycin, 45 min, higher = more signal.

Chain of NADPH oxidase 5 (Homo sapiens) (Q96PH1 whole entry, looked up): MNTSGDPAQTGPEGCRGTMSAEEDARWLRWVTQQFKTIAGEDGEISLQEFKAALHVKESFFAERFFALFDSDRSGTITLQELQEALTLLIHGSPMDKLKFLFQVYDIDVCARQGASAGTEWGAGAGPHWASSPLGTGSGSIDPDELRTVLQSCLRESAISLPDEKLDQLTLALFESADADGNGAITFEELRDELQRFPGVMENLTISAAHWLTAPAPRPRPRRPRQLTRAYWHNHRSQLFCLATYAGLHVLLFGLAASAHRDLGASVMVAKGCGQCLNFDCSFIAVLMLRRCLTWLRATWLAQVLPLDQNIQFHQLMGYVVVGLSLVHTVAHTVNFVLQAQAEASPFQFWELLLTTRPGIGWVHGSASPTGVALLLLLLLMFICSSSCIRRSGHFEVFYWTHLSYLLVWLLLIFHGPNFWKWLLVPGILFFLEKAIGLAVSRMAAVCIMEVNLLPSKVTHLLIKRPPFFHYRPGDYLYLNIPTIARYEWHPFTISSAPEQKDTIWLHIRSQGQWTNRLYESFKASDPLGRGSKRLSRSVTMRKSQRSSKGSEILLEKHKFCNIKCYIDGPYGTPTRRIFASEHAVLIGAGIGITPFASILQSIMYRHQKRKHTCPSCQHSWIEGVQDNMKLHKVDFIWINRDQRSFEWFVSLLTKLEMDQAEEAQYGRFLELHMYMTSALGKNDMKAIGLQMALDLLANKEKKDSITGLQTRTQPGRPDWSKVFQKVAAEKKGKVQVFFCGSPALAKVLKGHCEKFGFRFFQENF
Chain of NADPH oxidase 4 (Homo sapiens) (Q9NPH5 whole entry, looked up): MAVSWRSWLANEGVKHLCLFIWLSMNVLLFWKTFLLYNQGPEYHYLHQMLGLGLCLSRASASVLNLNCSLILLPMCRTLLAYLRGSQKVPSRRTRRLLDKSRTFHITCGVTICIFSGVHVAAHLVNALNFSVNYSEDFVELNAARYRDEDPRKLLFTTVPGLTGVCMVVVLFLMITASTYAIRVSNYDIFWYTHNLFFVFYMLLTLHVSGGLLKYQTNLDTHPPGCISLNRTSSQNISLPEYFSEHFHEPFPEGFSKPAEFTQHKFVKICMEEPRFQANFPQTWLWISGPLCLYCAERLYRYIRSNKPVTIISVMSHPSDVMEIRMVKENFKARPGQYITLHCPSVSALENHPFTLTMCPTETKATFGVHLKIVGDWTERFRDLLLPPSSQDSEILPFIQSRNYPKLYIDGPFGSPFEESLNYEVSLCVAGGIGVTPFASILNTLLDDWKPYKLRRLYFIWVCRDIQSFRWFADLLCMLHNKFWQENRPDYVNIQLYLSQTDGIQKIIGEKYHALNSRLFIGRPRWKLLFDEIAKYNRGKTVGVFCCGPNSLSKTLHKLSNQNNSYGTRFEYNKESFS

In the case of `C=CC[C@]1(C(=O)NCCN2CCOCC2)N=C(c2ccc(OCCCO)cc2)O[C@H]1c1ccccc1`, the composite z-score in assay [1] came out at 0.891; in [6], 0.416; in [7] it was 0.119; with Torsin-1A (Homo sapiens) [8], 2.03; with Torsin-1A (Homo sapiens) [9] it was 1.44; in [10] it was 0.638. The composite z-score in assay [12] was determined as 0.296. The z-score is -0.541 (inactive) in assay [2]; 0.154 (inactive) in assay [3]; 2.55 (inactive) in [4]; -0.0077 (inactive) in assay [5]; -0.151 (inactive) in assay [11]; 4.72 (inactive) in assay [13]. Also, the z-score in [14] is 0.644 (inactive); in assay [15], 0.168 (inactive); in assay [16], 0.275 (inactive); in assay [17], -0.45; in assay [18] it was 0.0905 (inactive); in [19] it was -0.0559 (inactive). For the same compound, in assay [20], the z-score was found to be 0.115.
On to `C=CCNC(=O)[C@@H]1[C@H]2C(=O)O[C@H](c3ccccc3)[C@H](c3ccccc3)N2[C@H](c2ccc(OCCO)cc2)[C@@]12C(=O)N(C(=O)OCCOC)c1ccccc12`, for which the composite z-score in [1] was 0.538; in assay [6], -0.154; in assay [7], 0.138; in the assay with Torsin-1A (Homo sapiens) [8], 0.72; in the assay with Torsin-1A (Homo sapiens) [9], 0.281; in assay [10], 0.957. The compound further displayed a composite z-score in [12] of 0.258. Further, the z-score in assay [2] is -1.32 (inactive); in [3] it was -0.328 (inactive); in assay [4], 0.712 (inactive); in assay [5] it was -0.477 (inactive); in assay [11] it was 0.127 (inactive); in assay [13], 3.15 (inactive). Also, the z-score is 1.27 (inactive) in assay [14]; -0.947 (inactive) in assay [15]; 0.442 (inactive) in [16]; -0.296 in [17]; 0.406 (inactive) in [18]; 0.789 (inactive) in [19]. Besides, the z-score in assay [20] is -0.0693.
With `[N-]=[N+]=NCc1ccccc1[C@H]1OC(c2ccc(OCCCO)cc2)=N[C@@]1(CCS(=O)(=O)c1ccccc1)C(=O)NCCN1CCOCC1`, the composite z-score in [1] was 0.806; in assay [6], 0.38; in assay [7] it was 0.54; with Torsin-1A (Homo sapiens) [8], 0.234; with Torsin-1A (Homo sapiens) [9] it was 0.183; in assay [10], -0.597. For the same compound, the composite z-score in assay [12] amounted to 0.877. Moreover, the z-score was -0.712 (inactive) in assay [2]; -0.561 (inactive) in assay [3]; 0.115 (inactive) in assay [4]; -0.871 (inactive) in assay [5]; -0.265 (inactive) in [11]; 27.1 (active) in assay [13]. The z-score in [14] is 13.2 (active); in assay [15] it was 1.38 (inactive); in [16] it was 1.99 (inactive); in [17], -0.124; in [18], 0.636 (inactive); in assay [19] it was 1.33 (inactive). The z-score in [20] was found to be 1.65.
Take `CO[C@H]1O[C@H](CO)[C@@H](OC(=O)Nc2ccccc2)[C@@H]2OC(=O)[C@@H](Cc3ccccc3)C/C=C/C[C@H](Cc3ccccc3)C(=O)O[C@@H]12`: the composite z-score is 0.129 in assay [1]; -0.304 in [6]; -0.0719 in assay [7]; 0.433 with Torsin-1A (Homo sapiens) [8]; 1.93 in the assay with Torsin-1A (Homo sapiens) [9]; 0.591 in [10]. In [12], this compound displayed a composite z-score of -0.093. The z-score in assay [2] is -0.0611 (inactive); in assay [3], -0.213 (inactive); in assay [4], -0.403 (inactive); in assay [5] it was -0.656 (inactive); in assay [11] it was 0.364 (inactive); in [13], 0.131 (inactive). Further, the z-score in assay [14] is 0.162 (inactive); in [15] it was 0.288 (inactive); in assay [16], 0.0794 (inactive); in assay [17], -0.0813; in [18], -2.79 (inactive); in assay [19], -0.266 (inactive). Moreover, in assay [20], the z-score is -1.3.
In the case of `COc1ccc([Si](C)(C)[C@@H]2[C@@H](CC(=O)N3Cc4ccccc4C[C@H]3CO)O[C@]3(C(=O)N(Cc4ccc(I)cc4)c4ccccc43)[C@H]2C)cc1`, the composite z-score in assay [1] was 0.206; in assay [6], 0.143; in assay [7] it was -0.101; with Torsin-1A (Homo sapiens) [8] it was 0.211; with Torsin-1A (Homo sapiens) [9] it was 0.204; in assay [10], 1.94. The composite z-score in assay [12] was 0.0063. Besides, the z-score in assay [2] is -6.3 (inactive); in assay [3], 0.199 (inactive); in assay [4], -0.477 (inactive); in [5], 0.0658 (inactive); in [11], 1.35 (inactive); in assay [13], 4.93 (inactive). In addition, the z-score was 1.98 (inactive) in assay [14]; 2.47 (inactive) in assay [15]; 1.21 (inactive) in assay [16]; 0.192 in [17]; 1.19 (inactive) in [18]; 1.15 (inactive) in [19]. Besides, the z-score in assay [20] is 0.652.
